# Measured values as given in PubChem BioAssay.
# Assay: basal RPMI8226 mitochondrial membrane potential changes, profiling panel, cell-based, JC-1 fluorescence, 24 h, 100 nL compound (AID 1169); also: test concentration not given here
# Conditions: RPMI8226 myeloma, JC-1 mitochondrial potential fluorescence, higher = more signal
row,SMILES,z-score
1,CC(C)(C)OC(=O)CC[C@]1(C(=O)N2CCCCC2)COC(c2ccc(OCCCO)cc2)=N1,-0.492
2,O=C1[C@@]23C=C(Br)[C@H](C[C@@H]2COC3)[C@@]12CO2,-0.213
3,O=C1C[C@@](C(=O)NCc2ccccc2)(c2ccc([N+](=O)[O-])cc2)[C@@H](c2ccc(CO)cc2I)N1CC12CC3CC(CC(C3)C1)C2,-1.03
4,O=C1C[C@@](C(=O)NCC(F)(F)F)(c2ccc([N+](=O)[O-])cc2)[C@@H](c2ccc(CO)cc2)N1CC12CC3CC(CC(C3)C1)C2,-1.04
5,CN1C(=O)C2C=CC(C(O)c3ccc(I)cc3)N(Nc3ccccc3)C2C1=O (stereo not given),-0.177
6,COc1cc(C(O)C2C=CC3C(=O)N(Cc4ccccc4)C(=O)C3N2n2cnnc2)cc(OC)c1OC (stereo not given),0.251
7,C=C(COC)/C(=C/C[C@@H](OC(=O)c1ccncc1)c1ccccc1OCCO)c1cc(C(=O)OC)ccc1OC,-0.735
8,CC(C)C[C@@H]1NC(=O)[C@@]23C(=O)N[C@@H](Cc4ccccc4)C2[C@H](C)[C@@]2(C)O[C@H]2C3/C=C/C/C=C\CNC(=O)[C@@H](C)NC1=O (stereo not given in full),0.207
9,CCCNC(=O)[C@@]1(Sc2ccc(C)cc2)CC(=O)N(C(C)C)[C@@H]1c1ccc(CO)cc1I,-0.919
10,CN1C(=O)C2C(C1=O)C1C=C(CCCO)C2C(c2cccs2)N1Cc1cc2c(cc1Br)OCO2 (stereo not given),-0.309
11,C=C(CCCC)/C(=C/C[C@H](OC(C)=O)c1ccc(OCCO)cc1)c1cc(C(=O)OC)ccc1OC,-0.864
12,COC(=O)[C@@]1(Cc2ccc(OC)cc2)[C@H]2c3cc(C(=O)N4CCCC4)n(Cc4ccc(OC(F)(F)F)cc4)c3C[C@H]2CN1C(=O)c1ccccc1,-0.638
13,CS(=O)(=O)CCOC(=O)C1=CC(CCCO)=CC(C2CC2)N(Cc2cccc(OC(F)(F)F)c2)C=C1C(=O)OCCS(C)(=O)=O (stereo not given),-0.34
14,COC(=O)C1=CC(CCCO)=CC(C)N(Cc2cccc(OC(F)(F)F)c2)C=C1C(=O)OC (stereo not given),-0.0402
15,[N-]=[N+]=NCc1ccccc1[C@@H]1OC(c2ccc(OCCCO)cc2)=N[C@]1(Cc1ccccc1)C(=O)NCCN1CCOCC1,-0.191
16,CC(C)C(=C=CC[C@@H](O)c1cccc(OCCO)c1)C[C@@H](O)c1ccccn1,-0.387
17,O=C(NCC(O)CO)[C@@]1(CCS(=O)(=O)c2ccccc2)COC(c2ccc(OCCCO)cc2)=N1 (stereo not given in full),0.747
18,CCOC(=O)C1=C[C@@H](c2ccccc2)N(S(=O)(=O)c2ccc(C)cc2)[C@H]1c1ccccc1,-0.368

row,SMILES,z-score
1,CC(C)OC(=O)CC(=O)CC(O)c1ccc([N+](=O)[O-])cc1 (stereo not given),-0.121
2,COC(=O)C1N=C(c2ccc(OCCCO)cc2)N(c2ccccc2)O1 (stereo not given),-0.44
3,NC(=O)NCC#Cc1ccc2c(c1)[C@]1(C(=O)N2)[C@H](C(=O)N2CCN(c3ncccn3)CC2)[C@H]2C(=O)O[C@H](c3ccccc3)[C@H](c3ccccc3)N2[C@@H]1c1ccc(OCCO)cc1,-0.504
4,[N-]=[N+]=Nc1ccccc1C[C@]1(C(=O)O)N=C(c2ccc(OCCCO)cc2)O[C@H]1c1ccccc1,-0.954
5,C=C(/C(=C/C[C@@H](OC(C)=O)c1ccc(OCCO)cc1)c1cc(C(=O)OC)ccc1OC)C(C)C,-0.799
6,COc1ccc(NC(=O)O[C@H]2[C@@H]3OC(=O)[C@H](Cc4cccc(Br)c4)C/C=C/C[C@@H](Cc4cccc(Br)c4)C(=O)O[C@H]3[C@@H](OC)O[C@@H]2CO)cc1,-0.897
7,[N-]=[N+]=NCc1ccccc1[C@H]1OC(c2ccc(OCCCO)cc2)=N[C@@]1(CCS(=O)(=O)c1ccccc1)C(=O)NCc1ccccc1,-1.02
8,COc1cc(NN2C(C(O)C3CCCCC3)C=CC3C(=O)N(C)C(=O)C32)cc(OC)c1OC (stereo not given),0.316
9,O=C1[C@@H]2[C@@H](CC(COc3ccccc3)=C3[C@@H](CCc4ccccc4)OB(O)C[C@@H]32)C(=O)N1Cc1ccccc1,-1.07
10,O=C1OCCC=C[C@H]2OC34C=CCN(c5ccc(Cl)cc5)C(=O)[C@H]3N(CCCCCCO)C(=O)[C@@H]4C12 (stereo not given in full),-0.0541
11,CCOC(=O)C[C@H]1[C@H](OC(=O)c2ccccc2-c2ccccc2)[C@@H](NC(=O)c2ccc3ccccc3n2)c2cc(OCCCO)ccc2N1C(=O)c1ccccc1,-0.707
12,COC(=O)[C@@]1(Cc2ccc(OC)cc2)[C@H]2c3cc(C(=O)N4CCCC4)n(Cc4ccc(S(C)(=O)=O)cc4)c3C[C@H]2CN1C(=O)c1ccccc1,-0.7
13,C=C[C@@H](C)[C@@H](OC(=O)Nc1ccc(SC)cc1)c1ccc(OCCO)cc1,-0.15
14,NCCCCCNC(=O)[C@@H]1C[C@@H]2C(=O)N3CCC[C@H]3C(=O)N2[C@@H]1c1ccc(O)cc1,-0.175
15,O=C1OCCC/C=C\[C@H]2OC34C=CCN(c5ccc6ccccc6c5)C(=O)[C@H]3N(CCCO)C(=O)[C@@H]4C12 (stereo not given in full),-0.0534
16,CC(=O)NCCCC[C@@H]1NC(=O)[C@@H]2C[C@H](C(=O)NCCCCCCN)[C@H](c3cccc(OCCO)c3)N2C1=O,0.648
17,COCCOC(=O)N1C(=O)[C@@]2(c3cc(C#CCNC(N)=O)ccc31)[C@H](c1ccc(OCCO)cc1)N1[C@H](c3ccccc3)[C@H](c3ccccc3)OC(=O)[C@H]1[C@@H]2C(N)=O,-0.185
